The list is not random: actives were taken first. Their share in the collection is about 4.1%.
Bfl-1 A1 inh: inhibitors of the anti-apoptotic protein A1, read as caspase activation | hit rate 0.066% among 330,000 | AID 2462 | caspase activation, % (concentration not given with the values) | MEF A1-2A-BIM cells, Caspase-Glo 3/7 luminescence, 3 h; percent of clofoctol response, vehicle zero;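 active = over half of replicate activation scores above 10%, or exactly half above 10 with the replicate mean above 10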
aSyn 5UTR inh: MLPCN primary screen, SNCA 5' untranslated region; hit rate 0.82% among 300,000; AID 1813; inhibition, % (tested at 7.5 µM); alpha-synuclein 5'UTR reporter, inhibitor activity; in the data active = inhibition above about 60%;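 also: H4 neuroglioblastoma cells stably carrying SNCA 5'UTR luciferase fusion; 0% = DMSO wells and 100% = positive control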
Mdm2-MdmX inh: human Mdm2/MdmX binding inhibition. O15151+Q00987. SaOS-2 split-luciferase Mdm2/MdmX complementation, luminescence. inhibition, % at 8 µM. hit rate 3% among 330,000;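 active = inhibition of at least 50% at 8 µM in the primary screen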
Beta apoptosis: beta cell apoptosis inhibition | hit rate 0.8% among 300,000 | INS-1E cytokine-induced death, ATP luminescence, 48 h; percent of positive-control rescue, neutral wells zero | protection from apoptosis, % (concentration not given with the values) | AID 435005;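 active = Every replicate reaches about 75%, or at least half do and their mean reaches it too, limit read from the data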;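 also: 0% = cytokine-treated negative control wells and 100% = positive control rescue; higher means more ATP so stronger rescue from cytokine killing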
CSC inhib: cancer stem cell inhibition; cancer stem cell-like cells viability, luminescence; inhibition, % at 7.5 µM; hit rate 1.1% among 300,000; AID 2717; in the data active = inhibition above about 75%; tested in HMLE shEcad cells
Mdm2-MdmX conf: human Mdm2/MdmX binding inhibition, confirmed | shares compounds with Mdm2-MdmX inh | inhibition, % at 8 µM | AID 489028 | hit rate 55% among 10,000 | luminescent assay; in the data active = inhibition above about 40%
FLuc counter: full-length luciferase inhibition in Mdm2/MdmX counter-screen | inhibition, % at 8 µM | SaOS-2 full-length luciferase counterscreen, luminescence | shares compounds with Mdm2-MdmX inh | AID 504607 | hit rate 77% among 6,200;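 active = mean inhibition at 8 µM reaching about 37%, which flags the compound as non-specific, limit read from the data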;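 also: p53-null SaOS-2 cells with luciferase driven by a doxycycline-inducible promoter; compound on cells about two nights before reading with doxycycline added after day one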
Active calls of the source: *; u = inconclusive; x = no result shown; + = active, no number.

SMILES	Bfl-1 A1 inh	aSyn 5UTR inh	Mdm2-MdmX inh	Beta apoptosis	CSC inhib	Mdm2-MdmX conf	others
Clc1ccc(Cn2ncc3c(NCc4ccccc4)ncnc32)c(Cl)c1	0	39	69*	-11	77*	69*	FLuc counter=39*
CC(Oc1cccnc1[N+](=O)[O-])C(=O)Nc1cccc(Cl)c1 (stereo not given)	0	x	13	-2	-1	x
Cc1c(C(=O)Nc2ccc(Cl)cc2)c2ccccn2c1C(=O)c1ccccc1	0	-15	59*	7	x	0
COc1ccccc1NC(=O)/C(C#N)=C/C=C/c1ccco1	0	-6	50*	7	-2	54*	FLuc counter=64*
CCCOc1ccc(/C=N/Nc2cccc([N+](=O)[O-])c2)c(O)c1	-2	-164	77*	31	113*	-13
Cc1ccc(NC(=O)CSCC(=O)N2CCN(c3cccc(C(F)(F)F)c3)CC2)cc1	0	12	15	-5	-4	x
CC1=CC(=O)C(C(C)C)=C/C1=N/OS(=O)(=O)c1ccccc1	27*	-23	100*	105*	u	35	FLuc counter=42*
CCCCCOc1ccc(/C(C)=N/NC2=NCCN2)cc1	1	-26	10	4	1	x
CC1(C)COC(/C=C/c2cccc([N+](=O)[O-])c2)=N1	-1	-37	79*	-52	-11	72*	FLuc counter=39*
C(=C\c1ccccc1)/C=N/Nc1nc(N2CCCCC2)nc(N2CCCCC2)n1	0	-27	57*	-8	0	16
CCCCC(Nc1ncnc2ccccc12)C(=O)O (stereo not given)	-1	-4	18	-3	-1	x
CCn1c(SCC(=O)NC2CCCCC2)nnc1-c1ccccc1F	0	-2	12	-4	-8	x
COc1ccc(-c2[nH]ncc2CN2CCN(c3ccc(F)cc3)CC2)cc1	1	16	24	-6	-3	x
Nc1c(-c2ccccc2)c(CSc2nc3ccccc3[nH]2)nn1-c1ccc(Cl)cc1	0	33	x	7	37	x
CC(C)c1ccc(S(=O)(=O)/N=C2\C=C(NS(=O)(=O)c3ccccc3)C(=O)c3ccccc32)cc1	0	8	x	x	-9	x
COc1ccc(CCN2C(=O)c3[nH]nc(-c4ccccc4O)c3C2c2cccc(Cl)c2)cc1 (stereo not given)	0	-38	76*	40	18	57*	FLuc counter=74*
CCC(CC)C(=O)Nc1nnc(S(=O)(=O)Nc2ccccc2C)s1	0	11	-26	6	-4	x
COc1ccc2c(CC(=O)Nc3ncc(C)s3)coc2c1	-1	-133	66*	40	52	66*	FLuc counter=+
CN(C)CCCN(C(=O)c1ccc(S(=O)(=O)N(C)C)cc1)c1nc2cc3c(cc2s1)OCO3	0	-4	4	-4	-7	x
CCOc1ccc(C(=O)C(C)OC(=O)CN2C(=O)NC(C)(C)C2=O)cc1 (stereo not given)	0	-6	23	x	-10	x
O=c1[nH]c(C2CCN(S(=O)(=O)c3ccccc3C(F)(F)F)CC2)nc2c1nnn2Cc1cccc(F)c1	0	24	41	x	10	x
O=C(COc1ccccc1Cl)Nc1nc(-c2ccncc2)cs1	-1	x	30	1	1	x
NC(=O)[C@H]1CC2(CC(c3cccc(NC(=O)COc4ccc(Cl)cc4)c3)=NO2)CN1C(=O)CC(c1ccccc1)c1ccccc1 (stereo not given in full)	1	17	54*	13	-8	24
CCOc1ccc(-n2c(C)c(C(C)=O)c3cc(O)ccc32)cc1	0	7	53*	-8	15	56*	FLuc counter=31
O=C(Oc1c(CN2CCOCC2)cc(Cl)c2cccnc12)c1ccc(F)cc1	1	65*	52*	83*	17	49*	FLuc counter=42*
SMILES	Bfl-1 A1 inh	aSyn 5UTR inh	Mdm2-MdmX inh	Beta apoptosis	CSC inhib	Mdm2-MdmX conf	others
Cc1noc(C)c1CSc1nc2ccccc2nc1NS(=O)(=O)c1ccc(Cl)cc1	1	15	63*	x	82*	-4
CCN1CCCC1CNC(=O)c1ccc2c(c1)NC(=O)/C(=C\c1ccc(C)cc1)S2 (stereo not given)	3	74*	97*	0	34	34	FLuc counter=69*
Cc1cc2ccccn2c1C(=O)c1cccc([N+](=O)[O-])c1	2	16	15	-5	22	x
Cc1ccc(C)c(NC(=O)CN(C)C(=O)c2cc3ccccc3oc2=O)c1	-2	x	-9	-4	2	x
CCCCNC(=O)c1ccc(Cn2c(=S)[nH]c3c([nH]c4ccc(OC)cc43)c2=O)cc1	51*	105*	89*	101*	140*	16
Cc1ccc(-c2nc(N/N=C/c3cccc([N+](=O)[O-])c3)c3ccccc3n2)cc1	-6	-153	26	0	62	x
COc1cccc(/C=N/Nc2cc(-n3nc(C)cc3-c3ccccc3)ncn2)c1O	0	110*	59*	x	x	78*	FLuc counter=50*
O=C(OCCN1C(=O)c2cccc3c(N4CCOCC4)ccc(c23)C1=O)c1ccccc1Cl	0	-30	x	19	12	x
Nc1ccc(S(=O)(=O)c2ccccc2)nc1	1	1	5	-6	-11	x
COc1ccc(-c2sc3ccc(N4CCOCC4)cc3c2C#CCO)cc1	-1	x	35	4	x	x
CCOC(=O)c1c(NC(=O)CN2C(=O)C(=O)N(C(C)C)C2=O)sc(C)c1CC	-1	x	22	-5	x	x
COc1ccccc1C(=O)C1CCCN(C(=O)CN2CCCCC2=O)C1 (stereo not given)	1	14	-9	-11	-8	x
CC(C)c1ccc(-c2nc3ccccc3s2)cc1	-8	98*	87*	21	32	88*	FLuc counter=36
CCN1CCN(CCNC(=O)c2ccc3nc(-c4cccc(C)c4)c(-c4cccc(C)c4)nc3c2)CC1	1	-23	100*	37	-11	59*	FLuc counter=16
Cc1c(Cl)ccc2c(C(=O)NCCN3CCCCC3)cc(-c3ccccn3)nc12	0	27	50	11	19	34	FLuc counter=61*
Cc1cnn(-c2cc(N/N=C/c3ccc(F)cc3)ncn2)c1	0	-86	52*	-6	-12	42*	FLuc counter=101*
Cc1ccsc1C(=O)NNC(=O)c1ccncc1	x	x	30	x	x	x
Nc1ccc(C(=O)N/N=C\c2cc(N=Nc3cccc4ccccc34)ccc2O)cc1	0	50	57*	70	98*	67*	FLuc counter=36*
Cc1ccc(C)c(S(=O)(=O)N2CCCC2CNC(=O)C(=O)NC2CC2)c1 (stereo not given)	1	-4	15	-4	0	x
Cc1cc(C(F)(F)F)c(C#N)c(SCC(=O)Nc2nc3ccccc3s2)n1	-6	-34	66*	17	25	82*	FLuc counter=142*
Cc1ccc(CN2CC(C(=O)Nc3ncc(C)s3)CC2=O)cc1 (stereo not given)	x	x	61*	x	x	59*	FLuc counter=66*
Cc1c(C(=O)N2CCOCC2)[nH]c2c1C(=O)CC(c1ccccc1Cl)C2 (stereo not given)	1	4	73*	9	47	56*	FLuc counter=59*

Screening results as filed in PubChem BioAssay.
